FMDV inh – foot and mouth disease virus antiviral activity; 1.2% of 410,000 active; Potency, µM (series often up to 57.9 µM), most hits filed as inhibitors; FMDV antiviral cell-based qHTS; calls by dose curve; tested in HEK293T cells; also: read-out not given here; nearly all actives have a fitted effect of over 45% in size
Lassa entry inh – inhibitors of Lassa virus binding or cell entry | Lassa virus pseudotype entry inhibition, cell reporter | Potency, µM (doses to about 37.9 µM), hits mostly inhibitors | 1.2% of 300,000 active | AID 540256; calls by dose curve; tested in HEK293 cells; also: nearly all actives have a fitted effect of over 50% in size
HCMV inh – inhibitors of human cytomegalovirus | HFF cells, HCMV-luciferase reporter, 72 h; active compounds read low | activity change, negative = inhibition, % at 57.5 µM | 4.5% of 410,000 active | AID 1259415; in the data active = activity change below about -60%; inconclusive = no clear call, values can overlap the other calls; inactive = above about -39%
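Two-dose cell screen: HFF monolayers treated with compounds and infected with luciferase-expressing HCMV at 1 PFU/cell, 72 h at 37C, then lysed for luciferase measurement.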
Marburg entry inh – blocks Marburg virus binding to or entry into cells; AID 540276; Marburg virus pseudotyped entry inhibition, cell reporter; Potency, µM (highest dose often 37.8 µM), actives largely listed as inhibitors; 1.8% of 300,000 active; calls by dose curve; tested in HEK293 cells
Giardia FBPA inh – inhibitors of Giardia lamblia fructose-1,6-bisphosphate aldolase. A8B2U2. purified Giardia FBPA. Potency, µM (top dose mostly 59.6 µM), most hits filed as inhibitors. 0.71% of 290,000 active; also: nearly all actives have a fitted effect of over 55% in size
Target sequence (A8B2U2 whole entry, looked up): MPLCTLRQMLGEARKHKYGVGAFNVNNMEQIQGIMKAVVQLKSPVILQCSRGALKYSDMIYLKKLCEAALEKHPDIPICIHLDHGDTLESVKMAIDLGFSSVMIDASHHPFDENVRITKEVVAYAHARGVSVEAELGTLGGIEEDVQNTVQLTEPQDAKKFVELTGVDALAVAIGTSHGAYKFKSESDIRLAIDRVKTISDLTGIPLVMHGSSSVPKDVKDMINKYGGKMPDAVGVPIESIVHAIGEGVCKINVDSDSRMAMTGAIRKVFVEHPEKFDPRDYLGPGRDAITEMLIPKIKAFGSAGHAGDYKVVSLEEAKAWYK
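Giardia FBPA (40 nM reagent) was preincubated 10 min at RT with compound (up to 57.5 uM final), then substrate plus GAPDH/TPI/NAD/arsenate coupling system with diaphorase/resazurin was added; resorufin fluorescence (525/598 nm) was read after 20 min.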
HCV inh – HCV inhibition | Huh7.5.1 HCVcc-Cre infection, luciferase reporter, 44 h | Potency, µM (series often up to 41.8 µM), usual class: inhibitors | 3.4% of 340,000 active
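Whole-lifecycle infectious HCVcc-Cre system; cells 1,000/well, compound then virus (~0.5 moi) added 4 h after plating, 44 h culture. Luciferase read 15 sec following 15 min substrate incubation, room temp.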
Large screens that a line does not name were inactive. Only some compounds are listed: those with a hit (about 8.3% of all), similar ones and a draw of the others. Unless noted, calls follow the shape of the dose curve; as a rule, active = well fitted curve in the direction sought with a large enough effect; inconclusive = small, poorly fitted or top-dose-only effect, or another doubt; inactive = no such curve, though single readings can be large; an effect the other way counts as inactive or inconclusive.

COc1cc([C@H](O)C(=O)O)ccc1O	none (no result: FMDV inh, Lassa entry inh, HCMV inh, Giardia FBPA inh, HCV inh)
COc1cc(NC(=O)Cc2nn(C)c(=O)c3ccccc23)cc(OC)c1	FMDV inh inconclusive, HCMV inh -87.7, Marburg entry inh inconclusive, HCV inh 10µM
CCN(CC)c1ccc(/C=C2\C(=O)N(c3nnc(C)c(=O)[nH]3)N=C2C)cc1	FMDV inh 28µM, Lassa entry inh inconclusive, Marburg entry inh inconclusive, Giardia FBPA inh inconclusive
COc1ccc(N2CCN(Cc3nc(N)nc(Nc4ccccc4OC)n3)CC2)cc1	Lassa entry inh inconclusive, Marburg entry inh 18.3µM
CCOc1ccccc1NC(=O)c1c(NC(=O)Cc2ccc(OC)cc2)sc2c1CCC2	none (no result: Marburg entry inh, Giardia FBPA inh, HCV inh)
O=C(Cn1c(-c2cccs2)cc2ccccc21)NCc1ccccc1Br	none (no result: Marburg entry inh, Giardia FBPA inh, HCV inh)
COc1cccc(N2CCN(C(=O)c3oc4ccccc4c3NC(=O)CCc3cc(OC)no3)CC2)c1	HCMV inh -61 (no result: Giardia FBPA inh)
COc1cc(C(=O)NCC(=O)N/N=C(C)\C=C\c2ccccc2)cc(OC)c1OC	HCMV inh -72.6, HCV inh inconclusive
Cc1ccc(-n2ncc3c(SCC(=O)NNC(=O)C(C)C)ncnc32)cc1	Marburg entry inh inconclusive
CC(NCc1ccc(Cl)cc1)C(O)c1ccccc1 (stereo not drawn)	Marburg entry inh inconclusive (no result: FMDV inh)
Clc1ccc(-c2csc3ncnc(NCCN4CCOCC4)c23)cc1	FMDV inh inconclusive, Lassa entry inh inconclusive, HCMV inh -75, Marburg entry inh inconclusive, HCV inh inconclusive
CCOc1ccc(NC(=O)CC2C(=O)N(CC)C(=S)N2CCN2CCOCC2)cc1 (stereo not drawn)	none (no result: Lassa entry inh)
COc1cccc(/C=C2/Sc3ccc(C(=O)NCCN4CCCCCC4)cc3NC2=O)c1	HCMV inh -69.9, HCV inh 5.62µM (no result: Lassa entry inh, Marburg entry inh)
Cn1c(=O)c(-c2cccc(Cl)c2)nc2cncnc21	none (no result: Lassa entry inh, HCMV inh, Marburg entry inh, HCV inh)
CCn1ccc2c(OCC(=O)Nc3ccc(C(C)=O)cc3)cccc2c1=O	none (no result: Marburg entry inh, Giardia FBPA inh, HCV inh)
O=[N+]([O-])c1ccc2nc[nH]c2c1	none (no result: Giardia FBPA inh)
O=[N+]([O-])c1ccc(O)c(/C=N/Nc2ccc(Cl)nn2)c1	Lassa entry inh inconclusive, HCMV inh -101, Marburg entry inh 0.13µM, HCV inh 4µM
COC(=O)[C@H]1O[C@@H](c2cc(OC)c(C)c(OC)c2OCc2ccccc2)[C@H](C)[C@@H]2O[C@]12C	none (no result: FMDV inh, HCMV inh, HCV inh)
Cc1nn2c(N3CCN(C4CCCC4)CC3)cc(C(C)(C)C)nc2c1-c1ccccc1	none
COc1ccc(/C=C/C(=O)Nc2ccc(-n3nncc3-c3ccccc3)cc2)cc1OC	Lassa entry inh inconclusive, HCMV inh inconclusive, Marburg entry inh inconclusive, HCV inh 13µM
c1nc(NCCN2CCOCC2)c2c3c(sc2n1)CCCCC3	none
CCC(=O)c1c(NC)cc(C)oc1=O	none
c1ccc(-c2csc3ncnc(NCCN4CCOCC4)c23)cc1	FMDV inh 22µM, HCMV inh -77, HCV inh 11µM
COc1ccc(NS(=O)(=O)c2cccc(NC(=O)CCC(=O)c3ccc(Cl)cc3)c2)cc1	FMDV inh inconclusive, Lassa entry inh inconclusive, HCMV inh -83, Marburg entry inh inconclusive, HCV inh 8.9µM
O=C(O)Cc1c(C(=O)O)nnn1-c1ccc(Cl)cc1Cl	HCMV inh -66 (no result: Lassa entry inh, Marburg entry inh)
CCCCNC(=O)c1ccc2c(=O)n(Cc3ccc(OC)cc3)c(=O)[nH]c2c1	Marburg entry inh inconclusive (no result: Giardia FBPA inh, HCV inh)
Cc1ccc2[nH]c(O)c(N=NC(=O)CCc3ccccc3)c2c1Br	HCMV inh -61.2
COc1cc(NC(=O)CCS(=O)(=O)c2ccc3c(c2)CC(=O)N3C)cc(OC)c1OC	Lassa entry inh inconclusive (no result: Marburg entry inh, Giardia FBPA inh, HCV inh)
CCOC(=O)c1cc(-c2ccccc2)n(CCC(=O)NCCc2ccc(C)cc2)c1C	none (no result: Marburg entry inh, Giardia FBPA inh, HCV inh)
CCC(CC)C(=O)Nc1c(C(=O)N2CCN(c3ccccc3F)CC2)oc2ccccc12	Lassa entry inh inconclusive, Marburg entry inh inconclusive (no result: Giardia FBPA inh, HCV inh)
CCOC(=O)N1CCN(S(=O)(=O)c2ccc(C(=O)NNc3nc4c(C)cccc4s3)cc2)CC1	FMDV inh inconclusive, Lassa entry inh inconclusive, HCMV inh -103, Marburg entry inh inconclusive, HCV inh inconclusive
OCCNc1nc(-c2ccccc2)nc2ccccc12	HCV inh 7.94µM
Cc1cc(C)cc(NC(=O)CSc2nc(=O)[nH]c3c2CCC3)c1	none (no result: Marburg entry inh, Giardia FBPA inh, HCV inh)
